In PubChem BioAssay (NCATS):
Inconclusive results are not listed. Unmarked numbers belong to inactive results. Activity calls are given as the source filed them. The call rests on the fitted dose curve; in most records, active means well fitted inhibition curve with a large enough effect; inconclusive means small, poorly fitted or top-dose-only effect; inactive means no such curve, though single readings can be large or run the other way.

Molecular target: Retinaldehyde dehydrogenase 3 (Homo sapiens) (UniProt P47895)
Assay: qHTS for Inhibitors of the Aldehyde Dehydrogenase Family (ALDH1A3) Primary screen (AID 2061315);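 further: plate controls were DMSO vehicle for no effect and reference inhibitor for full effect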
Settings: ALDH inhibition qHTS; series mostly up to 56 µM; activity change, negative = inhibition: at the top concentration

Compound	activity change, negative = inhibition [%]
C[C@H](O)[C@@H]1C(=O)N2C(C(=O)O)=C(S[C@@H]3CN[C@H](CNS(N)(=O)=O)C3)[C@@H](C)[C@@H]12	-7.66
CN(Cc1ccccc1)C(=O)c1ccc(S(=O)(=O)Nc2ccccc2)cc1	6.43
Nc1nccn2c(C3CCC(C(=O)O)CC3)nc(-c3cc4cccc(Cl)c4[nH]3)c12 (stereo not drawn)	48.1
COc1ccc(-c2cc(C(O)C3CCCCN3)c3ccccc3n2)cc1 (stereo not drawn)	-14.8

Tested on: not listed separately
Assay: BET inhibitor-based combinations targeting novel dependencies in MECOM-rearranged (r) AML: SET-2 cell line (AID 2202231); further: nearly all actives have a fitted effect of over 35% in size; further: potency means the concentration at half of the fitted maximal effect;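 on viability: plate controls were DMSO treated cells for no effect and wells without cells for full effect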
Settings: SET-2 AML cells viability, CellTiter-Glo luminescence, 48 h; viability: stronger effect = lower value, concentration not given here
Outline: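 Viability of cells (500 per well) is scored by luminescent CellTiter-Glo at 48 hr post-dosing. Eleven-point titrations are normalized to DMSO and empty controls and reduced to AUC values.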

Compound	Potency	viability [%]
CCOC(=O)C1=CCCCC1S(=O)(=O)Nc1ccc(F)cc1Cl (stereo not drawn)	20.9 µM (active)	–
CC(C)NCCCn1c(Sc2cc(Cl)cc(Cl)c2)nc2c(N)ncnc21	–	98.3
C=CC(=O)N1C[C@H](Nc2ncnc3[nH]ccc23)CC[C@@H]1C	–	94.9
CC(C)Oc1ccc(-c2nc(-c3cccc4c3CC[C@@H]4NCCO)no2)cc1C#N	–	97.4
CN(Cc1ccccc1)C(=O)c1ccc(S(=O)(=O)Nc2ccccc2)cc1	–	103
[2H]C([2H])([2H])C(O)([C@@H](C)/C=C/[C@@H](C)[C@H]1CC[C@H]2/C(=C/C=C3C[C@@H](O)C[C@H](O)C3)CCC[C@]12C)C([2H])([2H])[2H]	–	79.5
Cc1[nH]c(/C=C2\C(=O)Nc3ccccc32)c(C)c1CCC(=O)O	–	83.1
CC(=O)[C@]1(N)Cc2c(O)c3c(c(O)c2[C@@H](O[C@H]2C[C@H](O)[C@H](O)CO2)C1)C(=O)c1ccccc1C3=O	–	106
NS(=O)(=O)Oc1ccc2c3c(c(=O)oc2c1)CCCCC3	–	105
